Data: PubChem BioAssay AID1159580 (chemical genetic matrix, 2015)
Screen size: about 5,500 compounds; about 2,000 (36%) were called active. Another 18% or so got no clear call; they are omitted. Rule as the data show it: active = normalized growth mostly below about 0.91 (no sharp cut-off); inconclusive = no clear call, values can overlap the other calls; inactive = mostly above about 0.92. The list shows a part of the results.

Test: chemical genetic growth profiling, strain panel (AID 1159580);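 also: tested at 20 µM; growth read once vehicle control cultures reached saturation at 30 °C; 1 = growth at the plate median or of vehicle wells; lower values mean less growth of the strain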
Settings: growth OD

Measured: normalized growth

N[C@@H](Cc1ccc(O)c(O)c1)C(=O)O
inactive: S. cerevisiae deletion strains, locus YJR075W, strain HOC1, active compounds read low 1 | S. cerevisiae deletion strains, locus YKL009W, strain mrt4, active compounds read low 0.961 | S. cerevisiae deletion strains, locus YKL068W, active compounds read low 0.979 | S. cerevisiae deletion strains, locus YKL085W, strain MDH1 (second series), active compounds read low 1 | S. cerevisiae deletion strains, locus YKL085W, strain MDH1, active compounds read low 1 | S. cerevisiae deletion strains, locus YKL160W, strain elf1, active compounds read low 1.01 | S. cerevisiae deletion strains, locus YKL190W, strain CNB1, active compounds read low 0.964 | S. cerevisiae deletion strains, locus YKR001C, strain vps1, active compounds read low 1 | S. cerevisiae deletion strains, locus YKR026C, strain gcn3, active compounds read low 0.989 | S. cerevisiae deletion strains, locus YKR091W, strain srl3, active compounds read low 0.998 | S. cerevisiae deletion strains, locus YLL001W, strain dnm1, active compounds read low 0.983 | S. cerevisiae deletion strains, locus YLL026W, active compounds read low 0.995 | S. cerevisiae deletion strains, locus YLL041C, strain sdh2, active compounds read low 1 | S. cerevisiae deletion strains, locus YLR027C, strain aat2, active compounds read low 1.01 | S. cerevisiae deletion strains, locus YLR039C, strain RIC1, active compounds read low 0.91 | S. cerevisiae deletion strains, locus YLR058C, strain SHM2, active compounds read low 0.996 | S. cerevisiae deletion strains, locus YLR102C, strain apc9, active compounds read low 0.991 | S. cerevisiae deletion strains, locus YLR113W, strain HOG1, active compounds read low 0.93 | S. cerevisiae deletion strains, locus YLR221C, strain rsa3, active compounds read low 0.999 | S. cerevisiae deletion strains, locus YLR258W, strain gsy2, active compounds read low 0.985 | S. cerevisiae deletion strains, locus YLR262C, strain YPT6 (second series), active compounds read low 1.01 | S. cerevisiae deletion strains, locus YLR262C, strain YPT6, active compounds read low 0.898 | S. cerevisiae deletion strains, locus YLR268W, strain sec22, active compounds read low 1 | S. cerevisiae deletion strains, locus YLR320W, strain mms22, active compounds read low 1.01 | S. cerevisiae deletion strains, locus YLR330W, strain CHS5, active compounds read low 0.987 | S. cerevisiae deletion strains, locus YLR342W, strain FKS1 (second series), active compounds read low 0.949 | S. cerevisiae deletion strains, locus YLR342W, strain FKS1, active compounds read low 1.01 | S. cerevisiae deletion strains, locus YLR357W, strain rsc2, active compounds read low 0.975 | S. cerevisiae deletion strains, locus YLR370C, strain arc18, active compounds read low 1 | S. cerevisiae deletion strains, locus YLR371W, strain rom2, active compounds read low 0.975 | S. cerevisiae deletion strains, locus YLR384C, strain iki3, active compounds read low 1 | S. cerevisiae deletion strains, locus YLR418C, strain cdc73, active compounds read low 1.04 | S. cerevisiae deletion strains, locus YML016C, strain PPZ1, active compounds read low 0.991 | S. cerevisiae deletion strains, locus YML032C, strain rad52, active compounds read low 0.991 | S. cerevisiae deletion strains, locus YML120C, strain ndi1, active compounds read low 1 | S. cerevisiae deletion strains, locus YML124C, strain tub3, active compounds read low 0.996 | S. cerevisiae deletion strains, locus YMR058W, strain fet3, active compounds read low 0.993 | S. cerevisiae deletion strains, locus YMR078C, strain ctf18, active compounds read low 0.995 | S. cerevisiae deletion strains, locus YMR125W, strain sto1, active compounds read low 0.976 | S. cerevisiae deletion strains, locus YMR129W, active compounds read low 0.986 | S. cerevisiae deletion strains, locus YMR205C, strain PFK2, active compounds read low 0.982 | S. cerevisiae deletion strains, locus YMR223W, strain ubp8, active compounds read low 1.01 | S. cerevisiae deletion strains, locus YMR231W, strain pep5, active compounds read low 0.992 | S. cerevisiae deletion strains, locus YMR263W, strain SAP30, active compounds read low 0.982 | S. cerevisiae deletion strains, locus YMR307W, strain GAS1, active compounds read low 0.921 | S. cerevisiae deletion strains, locus YNL067W, strain RPL9B, active compounds read low 0.982 | S. cerevisiae deletion strains, locus YNL071W, strain lat1, active compounds read low 1.02 | S. cerevisiae deletion strains, locus YNL128W, strain TEP1, active compounds read low 0.954 | S. cerevisiae deletion strains, locus YNL153C, strain GIM3, active compounds read low 0.991 | S. cerevisiae deletion strains, locus YNL183C, strain NPR1, active compounds read low 0.923 | S. cerevisiae deletion strains, locus YNL209W, strain ssb2, active compounds read low 1.01 | S. cerevisiae deletion strains, locus YNL233W, strain BNI4, active compounds read low 1 | S. cerevisiae deletion strains, locus YNL248C, strain rpa49, active compounds read low 0.99 | S. cerevisiae deletion strains, locus YNL250W, strain rad50, active compounds read low 0.98 | S. cerevisiae deletion strains, locus YNL271C, strain bni1, active compounds read low 0.987 | S. cerevisiae deletion strains, locus YNL298W, strain CLA4, active compounds read low 0.995 | S. cerevisiae deletion strains, locus YNL307C, strain MCK1, active compounds read low 1 | S. cerevisiae deletion strains, locus YNL322C, strain KRE1 (second series), active compounds read low 0.99 | S. cerevisiae deletion strains, locus YNL322C, strain KRE1, active compounds read low 0.989 | S. cerevisiae deletion strains, locus YNR049C, strain mso1, active compounds read low 1 | S. cerevisiae deletion strains, locus YNR052C, strain pop2, active compounds read low 1 | S. cerevisiae deletion strains, locus YOL006C, strain TOP1, active compounds read low 0.753 | S. cerevisiae deletion strains, locus YOL012C, strain htz1 0.813 | S. cerevisiae deletion strains, locus YOL147C, strain pex11, active compounds read low 1 | S. cerevisiae deletion strains, locus YOR001W, strain rrp6, active compounds read low 0.996 | S. cerevisiae deletion strains, locus YOR061W, strain CKA2, active compounds read low 0.992 | S. cerevisiae deletion strains, locus YOR069W, strain VPS5, active compounds read low 1 | S. cerevisiae deletion strains, locus YOR070C, strain gyp1, active compounds read low 0.998 | S. cerevisiae deletion strains, locus YOR080W, strain dia2, active compounds read low 0.993 | S. cerevisiae deletion strains, locus YOR083W, strain WHI5, active compounds read low 1.01 | S. cerevisiae deletion strains, locus YOR106W, strain vam3, active compounds read low 0.996 | S. cerevisiae deletion strains, locus YOR136W, strain idh2, active compounds read low 1 | S. cerevisiae deletion strains, locus YOR144C, strain elg1, active compounds read low 0.996 | S. cerevisiae deletion strains, locus YOR184W, strain ser1, active compounds read low 0.982 | S. cerevisiae deletion strains, locus YOR231W, strain MKK1, active compounds read low 0.942 | S. cerevisiae deletion strains, locus YOR265W, strain rbl2, active compounds read low 0.998 | S. cerevisiae deletion strains, locus YOR270C, strain vph1, active compounds read low 1.02 | S. cerevisiae deletion strains, locus YOR290C, strain snf2, active compounds read low 0.933 | S. cerevisiae deletion strains, locus YOR316C, strain cot1, active compounds read low 0.995 | S. cerevisiae deletion strains, locus YPL051W, strain arl3, active compounds read low 0.994 | S. cerevisiae deletion strains, locus YPL055C, strain LGE1, active compounds read low 0.92 | S. cerevisiae deletion strains, locus YPL078C, strain atp4, active compounds read low 1.01 | S. cerevisiae deletion strains, locus YPL106C, strain sse1, active compounds read low 0.96 | S. cerevisiae deletion strains, locus YPL240C, strain hsp82, active compounds read low 0.995 | S. cerevisiae deletion strains, locus YPL241C, strain CIN2, active compounds read low 0.987 | S. cerevisiae deletion strains, locus YPL256C, strain CLN2, active compounds read low 0.929 | S. cerevisiae deletion strains, locus YPR119W, strain clb2, active compounds read low 1 | S. cerevisiae deletion strains, locus YPR141C, strain kar3, active compounds read low 0.98 | S. cerevisiae deletion strains, locus YPR163C, strain tif3, active compounds read low 1.01 | S. cerevisiae deletion strains, locus YPR167C, strain met16, active compounds read low 1.01 | S. cerevisiae deletion strains, strain wtn01, active compounds read low 1.01 | S. cerevisiae strains, strain wild type, active compounds read low 0.955
